Where “and” joins values, the source holds several entries; their conditions need not be identical. Equal values may be shown once. Results filed as inconclusive are left out. Some compounds were tested as several samples or in several runs, with calls that do not always agree. Calls of active or inactive are those of the source. Unless noted, the call rests on the fitted dose curve.

Drawing on PubChem BioAssay (Tox21), this text covers Potency for nine compounds.

Assay [1] has as its target Gonadotropin-releasing hormone receptor (Homo sapiens) (UniProt P30968). In words: Human gonadotropin-releasing hormone receptor (GnRHR) small molecule agonists, calcium flux assay in GnRHR-HEK293 cells (AID 1920063). Further: nearly all actives have a fitted effect of over 35% in size. The procedure, abridged:
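Agonist mode: compounds at 15 concentrations, in triplicate, went onto calcium dye-loaded GnRHR-HEK293 cells. Intracellular calcium was then followed as 480/540 nm fluorescence at 1 s intervals over 3 min.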

The target of assay [2] is KiSS-1 receptor (Homo sapiens) (UniProt Q969F8). In words: Human kisspeptin (KISS1R) small molecule agonists, calcium flux assay in KISS1R-HEK293 cells (AID 1920064; active means well fitted activation curve with a large enough effect in the repeat runs). Summed up: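 Agonist mode: intracellular calcium rise tracked at 1 s intervals over 3 min (480/540 nm) immediately after compound addition to dye-loaded KISS1R-HEK293 stable cells. Each compound tested at 15 concentrations in triplicate.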
On the technique in general: Calcium flux is commonly read through the fluorescence of an indicator in the cells.

Assay [3] can be described thus: G protein-coupled receptor (GPCR) small molecule agonists, calcium flux assay: HEK293 wild type cell line counter screen (AID 1920065). The procedure, abridged:
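Calcium flux counter screen: compound added in agonist mode at 15 concentrations in triplicate to dye-loaded parental HEK293 cells. Fluorescence (480/540) read kinetically for 3 min; ATP served as positive control.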

A short description of assay [4]: p53 small molecule agonists, cell-based qHTS assay with human liver microsomes: qHTS cell viability counter screen (AID 1963579). Further: nearly all actives have a fitted effect of over 45% in size. Summed up:
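Seed p53RE-bla cells at 4,000 per well; incubate 5 h at 37 C; add compound, human liver microsomes and NADPH; incubate 16 h at 37 C; add CellTiter-Glo; after 30 min at room temperature, read luminescence.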

A short description of assay [5]: p53 small molecule agonists, cell-based qHTS assay: qHTS cell viability counter screen (AID 1963581). Further: nearly all actives have a fitted effect of over 45% in size. The procedure, abridged: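 Counter screen read by CellTiter-Glo luminescence (ATP content, 30 min at room temperature), run in the same wells as the beta-lactamase reporter read. HCT-116 p53RE-bla cells saw compounds for 16 h at 37 C.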
The target of assay [6] is 5-hydroxytryptamine receptor 2A (Homo sapiens) (UniProt P28223). In words: 5-hydroxytryptamine receptor 2A (HTR2A) small molecule antagonists, cell-based qHTS assay (AID 1963586). Further: nearly all actives have a fitted effect of over 45% in size. The procedure, abridged:
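CHO cells stably expressing human HTR2A were plated for 18 h at 37 C, then loaded with calcium dye for 1 h. Compounds were preincubated 5 min at room temperature before DOI (4 nM solution) was added. Kinetic fluorescence was read for 3 min.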

For assay [7] the target is unchanged. Nature of the assay: 5-hydroxytryptamine receptor 2A (HTR2A) small molecule agonists, cell-based qHTS assay (AID 1963587). Further: nearly all actives have a fitted effect of over 30% in size. Further: potency means the concentration at half of the fitted maximal effect. The procedure, abridged:
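HTR2A-CHO cells, plated 18 h at 37 C/5% CO2, dye-loaded 1 h at 37 C; compounds in DMSO added by pin tool (agonist mode). Intracellular calcium flux read as kinetic fluorescence on FDSS over 2 min at 1 s intervals.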

For assay [8], the target named is Muscarinic acetylcholine receptor M1 (Homo sapiens) (UniProt P11229). In words: Cholinergic receptor muscarinic 1 (CHRM1) small molecule antagonists, cell-based qHTS assay (AID 1963588). Further: nearly all actives have a fitted effect of over 40% in size. Summed up: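 Compounds were tested at 15 concentrations in three independent runs. Dye-loaded CHRM1-CHO cells were exposed 5 min at room temperature before stimulation by acetylcholine added at 50nM. Intracellular calcium was read kinetically on FDSS for 3 min.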
(Quantitative high-throughput screening tests each substance at several concentrations.)

Assay [9] can be described thus: cAMP Responsive Elements (CRE) small molecule agonists, cell-based qHTS assay (AID 1963590). The procedure, abridged: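 Agonist mode: compound added to CRE-bla HEK 293T cells (2,000/well, 18 h after plating) for 3 h at 37 C/5% CO2. Reporter activity detected via FRET beta-lactamase substrate, 2 h room-temperature loading.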
A short description of assay [10]: cAMP Responsive Elements (CRE) small molecule antagonists, cell-based qHTS assay (AID 1963591; active means well fitted inhibition curve with a large enough effect in the signal ratio in the repeat runs, not every such curve was filed as active; the % refers to the signal ratio). The procedure, abridged: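 Antagonist mode: compounds are added alongside the adenylyl cyclase activator NKH477 (0.25 uM final) to CRE-bla HEK293T cells for 3 h. LiveBLAzer FRET substrate, 2 h at room temperature, reports bla expression.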
Assay [11] concerns the target Beta-2 adrenergic receptor (Homo sapiens) (UniProt P07550). In words: Adrenergic beta2 receptor (ADRB2) small molecule antagonists, cell-based qHTS assay (AID 1963592). Further: series mostly up to about 92 µM; nearly all actives have a fitted effect of over 50% in size. Summed up: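 Assay format: CHO-ADRB2 cells, 18-20hr seeding at 37C/5% CO2, then compound plus 1nM isoproterenol agonist mix for 0.5hr RT. Homogeneous time-resolved fluorescence cAMP detection after 1hr, expressed as 665/615 nm ratio.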

For assay [12] the target is unchanged. In words: Adrenergic beta2 receptor (ADRB2) small molecule agonists, cell-based qHTS assay (AID 1963593).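 Further: CHO cells stably overexpressing human ADRB2.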 The procedure, abridged:
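CHO cells stably over-expressing ADRB2 were plated overnight at 37C, then dosed with compounds plus a stimulation mix containing 100uM IBMX and 25uM Ro-20-1724 for 0.5hr at room temperature. cAMP was measured by HTRF competition, 1hr.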

Assay [13] deals with D(2) dopamine receptor (Homo sapiens) (UniProt P14416). Nature of the assay: Dopamine D2 receptor (DRD2) small molecule agonists, cell-based qHTS assay (AID 1963594). Further: nearly all actives have a fitted effect of over 35% in size. Summed up: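 HEK293 cells stably expressing DRD2 were cultured 24 h at 37 C, then given Ro20-1724 (0.1 mM final) and compounds for 10 min at room temperature. NKH477 (200nM) was then added for 30 min. cAMP was read by HTRF.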

For assay [14] the target is unchanged. Nature of the assay: Dopamine D2 receptor (DRD2) small molecule antagonists, cell-based qHTS assay (AID 1963595; active means well fitted inhibition curve with a large enough effect in the signal ratio in the repeat runs, with a control signal flat; the % refers to the signal ratio). Summed up: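 Readout: HTRF cAMP, cAMP-d2 competing with cellular cAMP for anti-cAMP cryptate, read after 1 h. Cells: DRD2-HEK293. Conditions: 0.1 mM Ro20-1724, 12 nM quinpirole, 200 nM NKH477, 30 min RT.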
Assay [15] in a line: p53 small molecule agonists, cell-based qHTS assay with human liver microsomes (AID 1963577). Summed up: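 Cells carrying a p53-responsive bla reporter were rested 5 h (37 C, 5% CO2) before compound transfer. Human liver microsomes plus NADPH, 0.5 mg/mL final apiece, supplied metabolism during the 16 h 37 C exposure.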
The nature of assay [16]: p53 small molecule agonists, cell-based qHTS assay with rat liver microsomes (AID 1963578). Summed up: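 Fluorescence from a beta-lactamase reporter under a p53 response element was measured after cells had been incubated 16 h at 37 C with test compound and rat liver microsomes plus NADPH (0.5 mg/mL final each).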
A short description of assay [17]: p53 small molecule agonists, cell-based qHTS assay with rat liver microsomes: qHTS cell viability counter screen (AID 1963580). Further: nearly all actives have a fitted effect of over 45% in size. The procedure, abridged: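 Counter screen for cytotoxicity under metabolic activation: rat liver microsomes and NADPH, 0.5 mg/mL final each, added with compounds to p53RE-bla HCT-116 cells; 16 h at 37 C, then ATP luminescence read.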
Assay [18] has as its target Muscarinic acetylcholine receptor M1 (Homo sapiens) (UniProt P11229). Nature of the assay: Cholinergic receptor muscarinic 1 (CHRM1) small molecule agonists, cell-based qHTS assay (AID 1963589). Further: nearly all actives have a fitted effect of over 35% in size. The procedure, abridged:
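Agonist-mode calcium-flux screen: compounds at 15 concentrations, three independent runs, were pin-transferred onto dye-loaded human CHRM1-CHO cells. Fluorescence was then recorded kinetically every second over minutes.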

A short description of assay [19]: p53 small molecule agonists, cell-based qHTS assay (AID 1963582; active means well fitted activation curve with a large enough effect in the signal ratio in the repeat runs, not every such curve was filed as active; the % refers to the signal ratio). Summed up: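 Read-out is beta-lactamase FRET fluorescence after 2 h at room temperature with LiveBLAzer B/G substrate. p53 response element-bla cells were treated 16 h at 37 C with compounds in DMSO, added 5 h after seeding.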

5-hydroxytryptamine receptor 2A (Homo sapiens), sequence (P28223 whole entry, looked up): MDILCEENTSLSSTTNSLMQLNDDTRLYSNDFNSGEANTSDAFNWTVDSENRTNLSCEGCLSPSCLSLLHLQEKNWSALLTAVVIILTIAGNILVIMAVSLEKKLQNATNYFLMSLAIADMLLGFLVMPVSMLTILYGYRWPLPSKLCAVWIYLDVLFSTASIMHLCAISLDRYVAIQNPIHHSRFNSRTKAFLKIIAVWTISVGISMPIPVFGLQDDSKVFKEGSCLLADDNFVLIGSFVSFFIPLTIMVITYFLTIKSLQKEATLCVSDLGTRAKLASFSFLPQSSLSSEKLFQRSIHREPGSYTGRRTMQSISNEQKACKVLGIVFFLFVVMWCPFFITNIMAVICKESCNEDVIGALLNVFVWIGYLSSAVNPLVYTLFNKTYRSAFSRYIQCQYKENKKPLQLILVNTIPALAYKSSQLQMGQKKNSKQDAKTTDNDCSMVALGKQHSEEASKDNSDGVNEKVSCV
Muscarinic acetylcholine receptor M1 (Homo sapiens), sequence (P11229 whole entry, looked up): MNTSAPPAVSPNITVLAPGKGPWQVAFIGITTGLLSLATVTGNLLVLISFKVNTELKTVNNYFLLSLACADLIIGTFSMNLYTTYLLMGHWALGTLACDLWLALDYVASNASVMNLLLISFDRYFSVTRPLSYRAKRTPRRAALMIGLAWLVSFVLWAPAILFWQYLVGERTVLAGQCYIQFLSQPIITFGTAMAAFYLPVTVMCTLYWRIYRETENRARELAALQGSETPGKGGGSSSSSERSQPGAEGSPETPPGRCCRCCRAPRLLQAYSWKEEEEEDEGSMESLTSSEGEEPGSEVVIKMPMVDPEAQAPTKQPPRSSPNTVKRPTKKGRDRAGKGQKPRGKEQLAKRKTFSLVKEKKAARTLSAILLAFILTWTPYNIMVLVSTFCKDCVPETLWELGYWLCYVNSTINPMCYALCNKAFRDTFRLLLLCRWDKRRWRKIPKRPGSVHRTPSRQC
Beta-2 adrenergic receptor (Homo sapiens), sequence (P07550 whole entry, looked up): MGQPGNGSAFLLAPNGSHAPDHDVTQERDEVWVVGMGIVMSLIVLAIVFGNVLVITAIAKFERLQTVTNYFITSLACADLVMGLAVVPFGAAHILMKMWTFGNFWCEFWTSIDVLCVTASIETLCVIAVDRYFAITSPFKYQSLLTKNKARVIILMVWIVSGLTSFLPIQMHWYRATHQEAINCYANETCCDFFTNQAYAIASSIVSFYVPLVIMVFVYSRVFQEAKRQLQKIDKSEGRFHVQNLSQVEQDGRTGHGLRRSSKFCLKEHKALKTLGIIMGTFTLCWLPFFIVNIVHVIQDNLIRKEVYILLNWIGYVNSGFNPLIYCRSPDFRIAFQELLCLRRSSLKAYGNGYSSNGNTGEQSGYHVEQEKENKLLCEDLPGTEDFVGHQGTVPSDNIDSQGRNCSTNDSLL
KiSS-1 receptor (Homo sapiens), sequence (Q969F8 whole entry, looked up): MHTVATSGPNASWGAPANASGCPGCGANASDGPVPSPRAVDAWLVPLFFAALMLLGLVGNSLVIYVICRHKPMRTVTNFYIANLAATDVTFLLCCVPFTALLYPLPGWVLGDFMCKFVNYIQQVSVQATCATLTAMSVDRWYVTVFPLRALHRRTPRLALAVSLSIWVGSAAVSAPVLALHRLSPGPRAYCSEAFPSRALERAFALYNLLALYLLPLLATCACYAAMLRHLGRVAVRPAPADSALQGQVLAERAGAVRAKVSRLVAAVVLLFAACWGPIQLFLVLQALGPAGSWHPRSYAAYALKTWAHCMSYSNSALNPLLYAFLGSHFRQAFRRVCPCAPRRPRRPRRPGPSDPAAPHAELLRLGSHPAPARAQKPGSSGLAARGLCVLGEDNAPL
D(2) dopamine receptor (Homo sapiens), sequence (P14416 whole entry, looked up): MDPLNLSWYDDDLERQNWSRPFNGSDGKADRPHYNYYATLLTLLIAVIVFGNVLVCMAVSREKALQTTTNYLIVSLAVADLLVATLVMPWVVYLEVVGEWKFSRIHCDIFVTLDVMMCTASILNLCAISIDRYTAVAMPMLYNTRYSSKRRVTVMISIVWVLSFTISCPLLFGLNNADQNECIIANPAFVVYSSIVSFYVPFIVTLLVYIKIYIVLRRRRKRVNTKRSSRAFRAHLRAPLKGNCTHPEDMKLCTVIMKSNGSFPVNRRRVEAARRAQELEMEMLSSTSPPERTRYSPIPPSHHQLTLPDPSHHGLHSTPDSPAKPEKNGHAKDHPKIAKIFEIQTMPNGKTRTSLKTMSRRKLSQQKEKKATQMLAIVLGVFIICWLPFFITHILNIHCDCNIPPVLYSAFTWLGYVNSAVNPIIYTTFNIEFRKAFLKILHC
Gonadotropin-releasing hormone receptor (Homo sapiens), sequence (P30968 whole entry, looked up): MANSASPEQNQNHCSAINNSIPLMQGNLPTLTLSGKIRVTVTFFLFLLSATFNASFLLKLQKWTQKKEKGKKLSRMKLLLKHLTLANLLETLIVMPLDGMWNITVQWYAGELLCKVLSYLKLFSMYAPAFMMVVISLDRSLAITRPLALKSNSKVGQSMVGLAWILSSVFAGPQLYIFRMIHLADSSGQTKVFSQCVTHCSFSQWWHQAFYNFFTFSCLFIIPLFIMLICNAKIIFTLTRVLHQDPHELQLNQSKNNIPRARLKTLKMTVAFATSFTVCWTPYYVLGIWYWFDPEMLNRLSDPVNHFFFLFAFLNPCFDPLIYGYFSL

For the compound `CCCCCCCCCCCCOS(=O)(=O)O`, the Potency result in [1], in assay [2], in assay [3], in assay [4], in [5] and in [6] was “inactive” throughout. The Potency result in assay [8], in assay [9], in assay [10], in [11], in assay [12] and in [13] was “inactive” in each case. Also, in assay [14], the Potency result was “inactive”. The Potency result in assay [7] was “inactive and 55 µM (active) and 49 µM (active)”.
As for `O=[N+]([O-])/C=C/c1ccccc1`, the Potency entry in [1], in assay [2], in assay [15], in assay [16], in assay [4] and in assay [17] was “inactive” in each case. The Potency entry in assay [5], in assay [6], in assay [7], in assay [8], in assay [18] and in assay [11] was “inactive” each time. Besides, the Potency result in assay [12], in [13] and in [14] was “inactive” throughout.
For `COC(=O)c1cncn1C(C)c1ccccc1` (centres undefined), the Potency result in [1], in assay [2], in assay [15], in assay [16], in [4] and in assay [17] was “inactive” each time. In addition, the Potency entry in assay [5], in assay [19], in assay [6], in [7], in assay [8] and in [18] was “inactive” in each case. For the same compound, the Potency entry in assay [9], in assay [10], in assay [11], in assay [12], in assay [13] and in assay [14] was “inactive” throughout.
As for `CCC(C)n1c(=O)[nH]c(C)c(Br)c1=O` (centres undefined), the Potency entry in assay [2], in assay [3], in assay [15], in [16], in assay [4] and in assay [17] was “inactive” in each case. In addition, the Potency entry in [5], in [19], in [6], in assay [8], in assay [18] and in [9] was “inactive” throughout. In addition, the Potency result in [10] and in assay [12] was “inactive” throughout.
Regarding `COP(=O)(OC)OC`, the Potency entry in assay [3], in assay [15], in [16], in assay [4], in assay [5] and in [19] was “inactive” each time. In addition, the Potency result in [6], in [8], in assay [9], in assay [10], in assay [11] and in assay [12] was “inactive” in each case. The Potency entry in [13] and in [14] was “inactive” in each case. In assay [7], the Potency was 55.4 µM (active) and inactive.
For `C1CC2OC2CC1C1CO1` (centres undefined), the Potency result in assay [1], in [2], in assay [15], in assay [16], in assay [4] and in assay [17] was “inactive” each time. Also, the Potency result in assay [5], in assay [6], in [7], in assay [8], in assay [18] and in [9] was “inactive” throughout. The Potency result in [10], in assay [11], in assay [12], in assay [13] and in assay [14] was “inactive” each time.
Turning to `NC(=O)CN1CCCC1=O`, the Potency entry in [2], in assay [3], in [15], in [16], in assay [4] and in assay [17] was “inactive” each time. In addition, the Potency result in [5], in assay [19], in assay [9], in assay [10], in [12] and in assay [13] was “inactive” in each case. Also, the Potency entry in assay [14] was “inactive”.
As to `[Cl-].[Cl-].[Cl-].[Fe+3]`, the Potency result in assay [1], in assay [4], in assay [17], in [5], in assay [6] and in assay [7] was “inactive” in each case. For the same compound, the Potency entry in assay [8], in assay [18], in assay [9], in assay [10], in [11] and in assay [12] was “inactive” throughout. The Potency result in assay [13] is “inactive”.
With `O=S(=O)(O)O`, the Potency entry in [1], in assay [2], in [3], in assay [17], in assay [5] and in assay [6] was “inactive” throughout. The Potency entry in assay [7], in assay [8], in [18], in [9], in assay [10] and in [11] was “inactive” in each case. In addition, the Potency result in assay [12], in [13] and in assay [14] was “inactive” each time.
